As usually defined, the inhibition is the relative decrease from the control value, in per cent.

Screen size: about 200,000 compounds; about 18,000 (9%) were called active. Rule as the data show it: active = inhibition above about 50%; inactive = the rest. The full list was thinned out, with actives kept by preference.

The nature of this assay: Leishmania major promastigote growth inhibition, primary screen (AID 1063).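 Also: promastigotes grown with compound for 44 hours at 28 °C.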 As to conditions: Leishmania major promastigotes, resazurin fluorescence viability; at 10 µM; hits give high values. On the technique in general: Alamar Blue is a resazurin reagent that responds to reducing activity.
As for `Cc1cc(C)cc(NC(=O)CSc2ccccc2)c1`, the inhibition was 1.71% (inactive).

With `O=C(N/N=C/c1cc2c(cc1Br)OCO2)C1COc2ccccc2O1` (stereo unspecified), the inhibition is 38% (inactive).

As for `O=C(O/N=C(/c1ccccc1)c1ccncc1)c1ccccc1[N+](=O)[O-]`, the inhibition is -5.52% (inactive).

As to `Cc1cccc(C)c1NC(=O)C1(N(C(=O)c2ccccn2)c2ccc(O)cc2)CCCCC1`, the inhibition was -0.59% (inactive).

With `Cc1[nH]n(-c2ccc(Cl)cc2)c(=O)c1/C=N/n1c(C)nc2ccccc2c1=O`, the inhibition is -14.5% (inactive).

With `O=C(/C=C/c1c(F)cccc1Cl)Nc1nn[nH]n1`, the inhibition was -6.22% (inactive).

As for `Oc1c(CN2CCN(c3ccc(F)cc3)CC2)cc(Cl)c2cccnc12`, the inhibition was 100% (active).

As to `C/C(=N\Nc1nc(N2CCOCC2)nc(N2CCOCC2)n1)c1ccc([N+](=O)[O-])cc1`, the inhibition was 7.51% (inactive).

For `COc1ccc(-c2onc(C)c2-c2ccc3c(c2)OCCO3)c(O)c1`, the inhibition is 72.5% (active).

Take `CCOc1ccc(N2C(=O)Nc3ccccc3C2(O)C(=O)NCc2ccco2)cc1` (stereo unspecified): the inhibition was -6.71% (inactive).

In the case of `COc1cc(/C=N\NC(=O)CNC(=O)c2cccc([N+](=O)[O-])c2)ccc1O`, the inhibition was 8.51% (inactive).

As for `O=C(O)c1ccc(N/N=C/c2cn(-c3ccccc3)nc2-c2cccs2)cc1`, the inhibition is 46.2% (inactive).

Regarding `Oc1ccc(CNc2ccccc2O)cc1`, the inhibition is 98.9% (active).

Take `O=C(/C=C/c1ccccc1[N+](=O)[O-])OC1CCCCC1=O` (stereo unspecified): the inhibition was -5.55% (inactive).

On to `COCC(C)NC(=O)COc1nncc2ccccc12` (stereo unspecified), for which the inhibition was 4.91% (inactive).

As to `NC(=O)c1c(Nc2nc3c(F)cccc3s2)sc2c1CCCC2`, the inhibition was 0.33% (inactive).

Consider `CN1CCC(=NNC(=O)CN(c2cccc(Cl)c2)S(C)(=O)=O)CC1`, for which the inhibition was -4.77% (inactive).

Consider `COc1ccccc1-n1cnc2cc(NS(=O)(=O)c3ccccc3)ccc21`, for which the inhibition was 98.3% (active).

As to `c1ccc(C(c2ccccc2)N2CCN(Cc3nnnn3C3CCCCC3)CC2)cc1`, the inhibition was 9.22% (inactive).

As to `COc1ccc(OCc2n[nH]c(=S)n2N)cc1`, the inhibition was -7.89% (inactive).

Consider `O=C(COC(=O)CNC(=O)c1ccco1)Nc1ccc(F)cc1`, for which the inhibition is -2.3% (inactive).

As to `CC(OC(=O)c1ccccc1N1C(=O)C2C3CCC(C3)C2C1=O)C(=O)c1ccccc1` (stereo unspecified), the inhibition was 32% (inactive).

On to `COc1ccc(-n2cc(CN(C)Cc3n[nH]c(=O)[nH]3)c(-c3cccc(F)c3)n2)cc1`, for which the inhibition was 2.9% (inactive).

With `COc1ccc(C2C(C(C)=O)=C(O)C(=O)N2CCc2c[nH]c3ccccc23)cc1` (stereo unspecified), the inhibition was -4.35% (inactive).

As for `O=C(C1CCCO1)N1CCN(C(=S)NC2CC2)CC1` (stereo unspecified), the inhibition was -5.96% (inactive).

`Cc1cccc(NC(=O)Nc2ccc3c(c2)OCO3)n1`: the inhibition is -1.54% (inactive).

On to `CC(C)Cn1c(N)c(C(=O)NCc2cccs2)c2nc3ccccc3nc21`, for which the inhibition was 40.8% (inactive).

In the case of `COc1ccc(NC(=O)CN(Cc2ccccc2)S(C)(=O)=O)cc1OC`, the inhibition is -6.14% (inactive).

For `CC(C)(C)NC(=O)Cn1cnc2cc([N+](=O)[O-])ccc2c1=O`, the inhibition was 3.94% (inactive).

Consider `Cc1cc(NC(=O)CSc2nc3c(cc2C#N)CCCCC3)no1`, for which the inhibition is 2.09% (inactive).

Take `Cc1cc(C)cc(NC(=S)NCc2ccc(F)cc2)c1`: the inhibition is 16.7% (inactive).

`Cc1ccc(-c2n[nH]c(=S)n2/N=C/c2cc3c(cc2[N+](=O)[O-])OCO3)cc1`: the inhibition is -0.37% (inactive).

For `CN(C)/N=C/c1cn(-c2ccccc2)nc1-c1cccnc1`, the inhibition was 13.5% (inactive).

As for `CC(NC(=S)NC1CCCCC1)C(c1ccccc1)N1CCOCC1` (stereo unspecified), the inhibition is 1.15% (inactive).

Consider `CC(=O)NCCn1c(SCC(=O)Nc2ccc(C)cc2)nc2ccccc2c1=O`, for which the inhibition was 0.63% (inactive).

With `c1ccc(CN2CCC(N=C3NN=C(c4ccc5c(c4)OCCO5)CS3)CC2)cc1`, the inhibition is 75.9% (active).

Consider `CC(=O)Nc1nc(N(C)C)nc(N(C)C)n1`, for which the inhibition was 2.36% (inactive).

Consider `COc1ccc(-n2nc3c(c2NC(=O)c2ccc(N4C(=O)CCC4=O)cc2)CSC3)cc1`, for which the inhibition was -0.66% (inactive).

Consider `Cc1ccnc(SCC(N)=O)n1`, for which the inhibition was -7.56% (inactive).

Turning to `COc1ccc(CCNC(=O)Cn2c(=O)n(CC3CCCO3)c(=O)c3ccccc32)cc1OC` (stereo unspecified), the inhibition is -4.82% (inactive).

As to `COc1ccc2occ(C(=O)c3ccc(N=C(C)N(C)C)cc3)c2c1`, the inhibition is 100% (active).

Turning to `CCOC(=O)c1c(C)[nH]c2c1-c1ccccc1C(=O)C2=O`, the inhibition is 100% (active).

For the compound `COc1cc2c(cc1OC)C(C(C)C)=NC(C)(C)C2`, the inhibition was -1.29% (inactive).

`CCc1ccc(-n2c(=S)sc3c(=O)n(-c4ccccc4OC)c(=S)[nH]c32)cc1`: the inhibition is -0.77% (inactive).

For `Cc1cccc(NC(=O)N(Cc2cc3cc(C)cc(C)c3[nH]c2=O)CC2COCCO2)c1` (stereo unspecified), the inhibition is 37.5% (inactive).

Take `Cc1cccc(C(=O)OC(C)CN2CCN(C)CC2)c1` (stereo unspecified): the inhibition is 3.94% (inactive).

As to `Cc1ccc(C)n1NC(=O)c1ccc([N+](=O)[O-])cc1`, the inhibition was -0.24% (inactive).

On to `CCOC(=O)c1ccccc1NC(=S)N1CCC(C(N)=O)CC1`, for which the inhibition is 4.08% (inactive).

Turning to `COc1ccc(-c2cc(C(=O)NCCCn3ccnc3)no2)cc1`, the inhibition was 36.3% (inactive).

Turning to `COc1cccc(NC(=O)c2nn(-c3ccc(OC)cc3OC)c(=O)c3ccccc23)c1`, the inhibition is -3.79% (inactive).

Turning to `CS(=O)(=O)N(CC(=O)N/N=C/c1ccccn1)c1ccc(Oc2ccccc2)cc1`, the inhibition is 32.9% (inactive).

Turning to `CN(CC(=O)Nc1ccc(S(=O)(=O)N2CCCC2)cc1)Cc1ccc(Cl)c(Cl)c1`, the inhibition is 92% (active).

Consider `Cc1cc(OCC(=O)NC2CCN(C)CC2)ccc1[N+](=O)[O-]`, for which the inhibition is 55% (active).

Take `CN1CCC(OC(=O)COc2ccc(Cl)cc2Cl)CC1`: the inhibition was 1.67% (inactive).

Regarding `Cc1ccc2[nH]c(=O)c(CN(CC3COCCO3)C(=O)Nc3ccccc3C)cc2c1` (stereo unspecified), the inhibition is 4% (inactive).

Turning to `O=[N+]([O-])c1ccc(Sc2n[nH]c(-c3ccco3)n2)nc1`, the inhibition was 4.36% (inactive).

For the compound `CC1CCCN(CC(O)COCc2ccccc2)C1` (stereo unspecified), the inhibition is 11% (inactive).

Take `C/C(Cn1nnc2ccccc21)=N\OC(=O)c1cc(F)c(F)cc1Cl`: the inhibition was 2.7% (inactive).

`COc1ccc(C(=O)O/N=C(\N)Cc2ccc(Cl)cc2Cl)cc1OC`: the inhibition is 71.9% (active).

With `CCn1c(SCc2cc(=O)n3ccsc3n2)nc2ccccc21`, the inhibition is -1.53% (inactive).

On to `Cc1ccc2c(c1)N(CC(=O)N(Cc1ccccn1)Cc1ccco1)C(=O)C(C(C)C)O2` (stereo unspecified), for which the inhibition was 75.7% (active).

For `CCc1nnc(NC(=O)CCC(=O)NCc2ccccc2OC)s1`, the inhibition is -6.69% (inactive).

As to `Cc1c(CCOC(=O)c2cc([N+](=O)[O-])ccc2Cl)sc[n+]1CCCCS(=O)(=O)[O-]`, the inhibition is -8.59% (inactive).

On to `Cc1ccnc(NC(=O)CCCOc2ccccc2)c1`, for which the inhibition was -3.55% (inactive).

On to `Cc1nnc(SCC(=O)N/N=C/c2cn(-c3ccccc3)nc2-c2ccc(F)cc2)n1-c1ccccc1`, for which the inhibition was -0.75% (inactive).

Turning to `C/C(CCc1ccccc1)=N\NC(=O)c1ccc(CN2CCOCC2)cc1`, the inhibition was -3.42% (inactive).

As for `CCC(C(=O)Nc1ccc(C(C)C)cc1)c1ccccc1` (stereo unspecified), the inhibition is -1.77% (inactive).

On to `COC(=O)C1=C(N)Oc2c(oc(CO)cc2=O)C1c1c(F)cccc1Cl` (stereo unspecified), for which the inhibition was 10.5% (inactive).

`CCC(c1nnnn1Cc1ccco1)N(CCc1ccccc1)Cc1cc2ccc(OC)cc2[nH]c1=O` (stereo unspecified): the inhibition is 85.7% (active).

In the case of `Cc1cc(C)c2nc3nc(C)cc(C)c3c(N)c2c1`, the inhibition is 100% (active).

Take `COc1cccc(C2c3[nH]c4ccccc4c3CCN2Cc2cccc(C)n2)c1` (stereo unspecified): the inhibition was 82.2% (active).

Turning to `COCCNC(=O)C(c1ccc(O)cc1)N(C(=O)CCC(=O)Nc1nccs1)c1ccc(C)cc1` (stereo unspecified), the inhibition was -10.6% (inactive).

As to `CC1CCN(C(=S)c2cccc(O)c2)CC1`, the inhibition was 0.69% (inactive).

With `O=C(c1ccc2ccccc2n1)N1CCN(c2ccccc2Cl)CC1`, the inhibition was -3.63% (inactive).

As to `CSc1ncccc1C(=O)NC1CCCCCC1`, the inhibition is -1.57% (inactive).

As to `CCOc1ccc(CN2CCN(Cc3ccc(C)o3)CC2CCO)cc1` (stereo unspecified), the inhibition was -0.08% (inactive).

For the compound `COc1ccc(NC(C)=O)cc1NC(=O)CN1CCN(C2c3ccccc3-c3ccccc32)CC1`, the inhibition was 84% (active).

Regarding `CC[n+]1c(C)n(-c2ccccc2)c2ccc(NC(C)=O)cc21`, the inhibition is 98.2% (active).

With `O=C(CN1CCOCC1)Nc1ccccc1`, the inhibition is -4.08% (inactive).

For the compound `C=CCNc1nnc(C)c2ccccc12`, the inhibition is 8% (inactive).

On to `CC(=O)Nc1ccccc1OC(C)C(=O)N1CCC(C)CC1` (stereo unspecified), for which the inhibition is -5.19% (inactive).

Take `CN1CCNC(=O)C1CC(=O)N1CC=C(c2ccc(F)cc2)CC1` (stereo unspecified): the inhibition was -0.97% (inactive).

As to `O=C(CSc1ccccc1F)NC1CCS(=O)(=O)C1` (stereo unspecified), the inhibition was 1.43% (inactive).

Consider `c1ccc(C2CCC(N3CCC(N4CCCCC4)CC3)CC2)cc1` (stereo unspecified), for which the inhibition is 92.2% (active).

Consider `C=CCO/N=C/C1=C(O)C(C(=O)OC)C(C)(C)CC1=O` (stereo unspecified), for which the inhibition was -2.09% (inactive).

Consider `COc1cc2sc(C)nc2cc1C`, for which the inhibition is -0.96% (inactive).

As for `COC(=O)c1cc(NC(=O)c2cccnc2)ccc1N1CCOCC1`, the inhibition was -4.83% (inactive).

`Cc1noc(C)c1S(=O)(=O)N(CC(=O)Nc1ccc2c(c1)OCCO2)c1ccc(C(C)C)cc1`: the inhibition was 55.8% (active).

In the case of `Cc1ccc(CSc2nc3[nH]ncc3c(=O)[nH]2)cc1`, the inhibition is -3.25% (inactive).

For `Cc1ccc(C)c(Cn2nnc3c(=O)[nH]c(C(=O)Nc4ccc(F)cc4)nc32)c1`, the inhibition was 39% (inactive).

For `Cc1ccccc1CC1(CO)CCCN(Cc2ccc3c(c2)OCCO3)C1` (stereo unspecified), the inhibition is 70.2% (active).

As for `O=C(CO/N=C/c1ccc(OC(F)F)cc1)NCc1ccc(F)cc1`, the inhibition is 6.32% (inactive).

As to `C=CCn1c(N)c(S(=O)(=O)c2cccs2)c2nc3ccccc3nc21`, the inhibition is 4.67% (inactive).

`COc1ccc(N2CCN(CCCNC(=O)C3CCN(S(=O)(=O)N4CCOCC4)CC3)CC2)cc1`: the inhibition was -4.04% (inactive).

For `C/C(=N\OC(=O)c1ccccc1)c1c(C)nc2cc(C)ccn12`, the inhibition was 5.76% (inactive).

For the compound `CC1(C)C2CC=C(/C=N/NC(=O)c3ccc(Cl)cc3)C1C2` (stereo unspecified), the inhibition is 96% (active).
